Values joined by “and” are separate entries in the source; they are usually repeats but may differ in a detail not shown here. Equal values may be shown once. The campaign covered roughly 430,000 compounds. About 2,600 (0.6%) were called active. Rule as the data show it: active = inhibition mostly above about 37% (no sharp cut-off); inactive = mostly below about 20%. Shown is part of a subset that was picked to be rich in actives.

The values that follow come from PubChem BioAssay AID1272365 (Small Molecule Screening Facility, UW Madison, 2018).

For this experiment, the system named is PriA–SSB C-terminal tail interaction (Klebsiella pneumoniae). Kind of experiment: blocks PriA binding to SSB C-terminal tail, primary screen, biochemical, AlphaScreen (AID 1272365).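 Also: plate controls were negative control peptide for no effect and reference peptide for full effect.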 The note with it: AlphaScreen SSBct-PriA binding, biotinylated peptide; at 33 µM, stronger effect = higher value. Background: In Alpha technology, singlet oxygen from a donor bead excites a nearby acceptor bead.
Turning to `Cc1onc(-c2ccccc2Cl)c1C(=O)NCCCS(=O)(=O)N1CCN(c2ccccn2)CC1`, the inhibition is -12% (inactive).
Regarding `CCn1nccc1C(=O)Nc1ccc(S(=O)(=O)NC23CC4CC(CC(C4)C2)C3)cc1`, the inhibition was -2.71% (inactive).
As to `CC(C)c1ccc(/C=C2\CC/C(=C\C=NN(C)C)C2=O)cc1`, the inhibition was 5.12% (inactive).
As for `Cc1ccccc1OCC(=O)NCCCS(=O)(=O)N1CCc2ccccc2C1`, the figure is -9% (inactive); as for `Cc1ccc2cc(CCNC(=O)c3c(-c4ccccc4Cl)noc3C)c(=O)[nH]c2c1`, 4.89% (inactive).
As for `COc1cc([N+](=O)[O-])cc(C=NNC(=O)c2ccc(C)nc2)c1O`, the figure is 79.7% (inactive).
The result for `O=S(=O)(Nc1ccc(Nc2ccc(-n3cccn3)nn2)cc1)c1ccccc1Cl` reads 100% (active).
For the compound `CCn1nccc1C(=O)Nc1ccc(-c2nc3ccccc3o2)cc1`, the inhibition was 83% (active).
As for `Cc1cccc(NC(=O)Nc2ccc(Nc3ccc(-n4cccn4)nn3)cc2)c1C`, the figure is 66% (active) and 33% (inactive); as for `O[C@H](c1ccncc1)c1c(-c2ccccc2)[nH]c2ccccc12`, 2% (inactive); as for `O=c1c2cc(-c3cccs3)nn2cnn1Cc1nc(-c2ccc(OCc3ccccc3)cc2)no1`, -16% (inactive).
The result for `Cc1nn(-c2ccc(Nc3ccc(NC(=O)COc4ccccc4)cc3)nn2)c(C)c1C` reads -7% (inactive).
As for `Cc1cc(C)cc(NC(=O)N2CCN(c3ccc4nnc(C5CC5)n4n3)CC2)c1`, the inhibition is -16% (inactive).
With `COc1ccc(CCNC(=O)C(=O)Nc2ccc3c(c2)CCCN3C(=O)c2cccs2)cc1`, the inhibition is 1% (inactive).
The result for `O=C(c1ccc(OC(F)(F)F)cc1)N1CC(S(=O)(=O)C2CCCCC2)C1` reads -1% (inactive).
As for `COc1ccc2cc(C(=O)N(CCc3cccs3)C3CC3)[nH]c2c1`, the figure is -1% (inactive); as for `CCN(c1ccc(NC(=O)COC(=O)CCc2nc3ccccc3n2-c2ccccc2)cc1)C(C)C`, 55.2% (active); as for `NS(=O)(=O)c1ccc(CCNC(=O)C(=O)Nc2nc3ccccc3s2)cc1`, -20% (inactive).
As to `COc1ccc(NC(=O)COC(=O)Cn2c(C)nc3ccccc32)cc1OC`, the inhibition is -8.33% (inactive).
The result for `CCc1ccccc1NC(=O)Nc1ccc(Nc2cc(-n3cccn3)ncn2)cc1` reads -23% (inactive); that for `O=C(CSc1ncc(-c2cccc(Br)c2)o1)NCc1ccc2c(c1)OCO2`, -4% (inactive).
As for `CCC(=O)Nc1ccc(-c2nc3ccccc3o2)cc1`, the figure is -11% (inactive).
As for `COc1cc(Nc2ccc(NS(=O)(=O)c3ccccc3Cl)cc2)nc(C)n1`, the figure is 5% (inactive); as for `CS(=O)(=O)Nc1c(Cl)c(Cl)c(Cl)c(Cl)c1Cl`, 3% (inactive).
`CC(C)c1cc(=O)n(CC(=O)Nc2ccccc2C#N)cn1`: the inhibition is -2% (inactive).
For the compound `O=S(=O)(Nc1ccc2[nH]ncc2c1)c1ccccc1Cl`, the inhibition was 1.19% (inactive).
The result for `Cc1nc2ccccc2c(=O)n1-c1ccc(F)c(NC(=O)c2ccccc2Cl)c1` reads 3% (inactive); that for `Cc1onc(-c2ccccc2Cl)c1C(=O)NCCn1ccc2ccccc21`, 5% (inactive) and 69.4% (active); that for `Cc1ccc(NC(=O)COC(=O)CCc2nc3ccccc3n2-c2ccccc2)c(C)c1`, 4.81% (inactive).

Usually inhibition stands for the change of the read-out against control, counted positive when it falls.
